Assay results taken from PubChem BioAssay (NCI).
Compounds without any hit were thinned out: in the full panel of roughly 83,000, 20% have a hit.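 Single-dose data. Exposure time 48 hours. Values below 10 considered active.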 Active and inactive are the calls of the source.

What follows are compounds tested on SR leukemia (assay: NCI-60 one-dose screen, 48 h (100 = growth as untreated, 0 = no growth, -100 = all killed)). Conditions: 10 µM unless noted.
Description: Growth inhibition of the SR human tumor cell line is measured as a screen for anti-cancer activity. Cells are grown in 96 well plates and exposed to the test compound for 48 hours. Compounds are tested at a single concentration, which is 10^-5 M for most compounds. The reported endpoint is percent growth (GI% or GIPRCNT), where numbers from 0 - 100% represent growth inhibition, and numbers from -100% - 0 represent cell death. For example, a value of 40 represents 60% growth inhibition. A value of 0 means no net growth occurred over the course of the experiment. A value of -40 indicates 40% of cells at the beginning of the experiment died by the end of the experiment. A value of -100 means all cells are dead at the end of the experiment.
NCI-60 Human Tumor Cell Lines Screen was performed using the standard one-dose NCI protocol, which is described in more detail at https://dtp.cancer.gov/discovery_development/nci-60/default.htm.
Compounds with GIPRCNT values below 10 were considered active. Activity score was based on GIPRCNT using the following formula: […]
Score is 0 for GIPRCNT values of 100 or above, 50 for GIPRCNT values of 0, and 100 for GIPRCNT values of -100.

SMILES | growth
COc1cc(/C=C/c2cc(/C=C/c3ccc(O)c(OC)c3)n(C(=O)Nc3ccc(C)cc3C)n2)ccc1O | -2.07% (active)
Oc1ccc(C(c2ccc(O)cc2)c2ccc(Cl)cn2)cc1 | 90% (inactive)
Cc1ccc(C(=O)Nc2ccc(CN3CCN(C)CC3)c(C(F)(F)F)c2)cc1C#Cc1cnc(N)c2ccccc12 | -8.12% (active)
COc1ccc(C2CC(=O)Oc3c(OC)c4c(c(OC)c32)OCO4)cc1 (stereo not given) | 61.8% (inactive)
CN1CCN(Cc2ccc(NC(=O)c3cncc(C#Cc4c(N)ncc5cc(F)ccc45)c3)cc2C(F)(F)F)CC1 | 0.501% (active)
Cc1cc2c(C(C)C)c(O)c(O)c(/C=N/O)c2c(O)c1-c1c(C)cc2c(C(C)C)c(O)c(O)c(/C=N/O)c2c1O | 4.52% (active)
CCOC(=O)C1=C(c2ccccc2)N=C2N(c3ccccc3)N=C(C(C)=O)N2C1c1ccc(Br)cc1 (stereo not given) | 81.8% (inactive)
c1ccc2cc(Cn3cc[n+](Cc4ccc5ccccc5c4)c3)ccc2c1 | 22.3% (inactive)
O=C1c2c(c3c4cc(F)ccc4oc3c3[nH]c4ccccc4c23)C(=O)N1O | 9.66% (active)
N#C/C(=C/C=C/c1ccccc1)S(=O)c1ccccc1 (stereo not given) | 3.12% (active)
O=C1CCc2c(sc3[nH]c(=S)n(-c4cc(C(F)(F)F)cc(C(F)(F)F)c4)c(=O)c23)C1 | 13.4% (inactive)
CCN1C(=O)N(CC)C2C1NN=c1s/c(=C\c3ccccc3)c(=O)n12 (stereo not given) | 14.8% (inactive)
C[C@H]1c2ccccc2CN1CCCOc1cc2c(cc1OCC1CC1)C1(CCCC1)C(N)=N2 | 13.8% (inactive)
CCn1c2ccccc2c2cc(C(O)c3cccc4ncccc34)ccc21 (stereo not given) | 15.5% (inactive)
COc1ccc(C2=NN(C=O)C(c3ccc(Oc4nc5c(c(=O)n(C)c(=O)n5C)n4C)c(OC)c3)C2)cc1 (stereo not given) | 83.9% (inactive)
COC(=O)[C@H](C)NC(=O)c1ccc(NC(=O)c2[nH]c(C)c(Cl)c2Cl)c(OCCN)c1 | 67.2% (inactive)
O=C(Nc1ccccc1)Nc1ccccc1CNc1nc(Nc2ccc(OCCN3CCCC3)cc2)ncc1Cl | -6.4% (active)
CCCCN(CCC#N)C(N)=O | 130% (inactive)
COc1cccc(-c2cc(-c3ccc(Nc4nc(Nc5ccc(Cl)cc5)nc(Nc5ccc(Cl)cc5)n4)cc3)nc(N)c2C#N)c1 | -6.27% (active)
CCN=c1sc2c(n1NC(=O)c1cc3ccc1CCc1ccc(cc1)CC3)C(=O)c1ccccc1C2=O | -3.66% (active)

SMILES | growth
O=C(Nc1ccccc1C(F)(F)F)C1=NCCCCN1 | 102% (inactive)
CCc1ccc(Cc2cnc(NC(=O)c3cc(C)oc3C)s2)cc1 | 19.5% (inactive)
CCN1CCN(c2nc(NNC(=O)c3ccc(OC)cc3)nc(N3CCN(C(c4ccccc4)c4ccccc4)CC3)n2)CC1 | -8.03% (active)
CC(=O)CC(=O)c1ccccc1.[Cu+2] | 51.8% (inactive)
O=C(Nc1ccccc1CNc1nc(Nc2ccc(OCCN3CCCC3)cc2)ncc1Cl)NC1CCCCC1 | 5.48% (active)
COC(=O)CCc1c(/C=C2\N=C(c3ccc[nH]3)C=C2OC)[nH]c(C)c1C(=O)OCc1ccccc1 | -17.8% (active)
CN1CCN(Cc2ccc(NC(=O)c3cncc(C#Cc4cnc(N)c5ccc(C#N)cc45)c3)cc2C(F)(F)F)CC1 | 20% (inactive)
CC(C)(C)c1ccc(C(=O)Nc2sc3c(c2C#N)CCC(=O)C3)cc1 | 4.39% (active)
CC1=NC(=S)NC(c2ccccc2)/C1=C1/CC(c2ccccc2O)NN1 (stereo not given) | 97.8% (inactive)
COc1cc(NC(=O)c2cncnc2Nc2ccc3c(ccn3Cc3cccc(F)c3)c2)cc(OC)c1 | 19.7% (inactive)
COc1ccc(-c2nc3cc(C(=O)NC4CCCCC4)ccc3n2C2CCCCC2)cc1 | 51.2% (inactive)
N#CSCc1cc(Cl)c(CSC#N)cc1Cl | 10.8% (inactive)
c1ccc2[nH]c(-c3ccc(-c4nccc5c4[nH]c4ccccc45)cc3)nc2c1 | -4.29% (active)
CS(=O)(=O)Nc1cc(-c2ccc3ncnc(Nc4cccc(Cl)c4)c3c2)cnc1Cl | 0.413% (active)
Nc1ncc(-c2ccc3ncnc(N4CCc5ccc(Cl)cc54)c3c2)cn1 | -10.6% (active)
Nc1ncc(-c2ccc3ncnc(N4CCc5cc(F)c(Cl)cc54)c3c2)cc1C=O | 18.7% (inactive)
COc1ccc(/C=C2/CCc3cc4ccc(OC)cc4[o+]c32)c(O)c1 | -2.1% (active)
COc1cc(C(=O)n2nc(NCCCc3ccccc3)c3cc(N)ccc32)cc(OC)c1OC | 52.3% (inactive)
Cc1[nH]c(C(=O)Nc2ccc(C(N)=O)cc2OC(C)C)c(Cl)c1Cl | 79.2% (inactive)
Cc1cc2c(c(C)n1)CN(C(=O)Nc1nc(-c3cncs3)ccc1N)C2 | 95.3% (inactive)
